# Tests used:
# Assay in all cases: PBM binding z-score (relative to random genomic background probes); higher = stronger binding; sequences stand for … in GC…GCGATTGACAGCGTAGAATGAAGG
# [1] = test system: PPARg:RXRa DBDmut IVT, anti-RXR (DBD mutation: RXRa K156A/R161A, NR concentration 270 nM, RXRa partner concentration 90 nM)
# In short: (§1)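 Binding z-scores were set against random background probes. The data came from custom Agilent 4×180K protein-binding microarrays carrying double-stranded probes with 34-nt variable regions, incubated 1 h with ligand-free nuclear receptor dimers. Partner-specific antibodies detected binding, and scanned fluorescence was regression-normalized.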
# [2] = test system: PPARg:RXRa IVT, anti-PPARg (NR concentration 270 nM, RXRa partner concentration 90 nM)
# In short: as §1
# [3] = test system: PPARg DBDmut:RXRa IVT, anti-PPARg (DBD mutation: PPARg1 K132A/R137A, NR concentration 270 nM, RXRa partner concentration 90 nM)
# In short: as §1
# [4] = test system: PPARg DBDmut IVT, anti-PPARg (DBD mutation: PPARg1 K132A/R137A, NR concentration 270 nM)
# In short: as §1
# [5] = test system: PPARg homodimer (NR concentration 180 nM)
# In short: as §1
# [6] = test system: PXR:RXRa (NR concentration 270 nM, RXRa partner concentration 90 nM)
# In short: as §1
# [7] = test system: PXR homodimer (NR concentration 270 nM)
# In short: as §1
# [8] = test system: RARa:RXR (NR concentration 270 nM, RXRa partner concentration 90 nM)
# In short: as §1
# [9] = test system: RARa homodimer (NR concentration 270 nM)
# In short: as §1
# [10] = test system: RARb:RXRa (NR concentration 270 nM, RXRa partner concentration 90 nM)
# In short: as §1
Sequence,PBM binding z-score [1],PBM binding z-score [2],PBM binding z-score [3],PBM binding z-score [4],PBM binding z-score [5],PBM binding z-score [6],PBM binding z-score [7],PBM binding z-score [8],PBM binding z-score [9],PBM binding z-score [10]
ATATGTAGGTTAGCTTGGGTCATTCAGACTAGGC,6.6,5.97,1.34,1.95,1.5,2.77,0.807,2.26,0.877,1.89
CATACAGGGTCTGCTAGGCCAGAGTAGGGACGGC,-0.963,-0.162,-0.142,-0.562,0.266,-0.649,-0.0998,-0.482,0.212,0.183
AGTCAAAGTTCAGGACGAGGTAACGAAAAGCACG,0.0438,2.03,0.538,0.477,1.63,2.75,1.22,2.71,0.551,4.3
TCATATAGGTATACAGGTGAAAGTCCGTAAGTTA,2.8,2.54,0.449,1.54,1.33,0.873,0.816,1.03,1.2,0.603
AGGCAAAGTTCACTAGGTAACGTAAGATTCAGCT,2.96,4.77,1.25,1.49,3.61,4.02,2.73,2.94,1.73,4.61
AATCAAAGTTCATCTAGGTAACGTAAGATATGCT,0.153,2.87,1.79,1.11,2.75,4.95,7.06,3.24,1.38,5.22
AATACAGGGTCACTCGGCCAGAGTAGGTACGAAT,3.09,5.09,2.08,1.63,2.92,3.49,0.336,4.66,0.723,4.39
GATACAGGGTCAAGGCCAGTGTACGCGTATTGAT,2.53,3.95,0.493,-0.124,2.17,3.97,0.209,4.47,0.237,4.41
CGAACTAGGTCAAGGATAGTGAATCTCCGCACGC,8.31,8.31,3.8,1.33,2.41,0.863,-0.425,1.96,0.921,3.73
AGTCAAAGATCACTAGGTAACGTAAGATTCAGCT,1.14,2.97,0.137,0.156,0.697,-0.103,0.0772,0.125,0.459,0.233
CAAACTAGGTTAAGGTCAAAGTCGGTTTGTGCCA,7.61,7.5,2.24,3.72,4.36,5.2,3.07,5.71,2.29,4.32
CGAACGAGGGCGTGAGTTGATAGCAAATGCCGAT,0.665,0.126,-0.548,-1.21,-0.313,-0.163,-0.37,-0.268,-0.533,0.442
ATCGAAAGGTCGACGAGGTAAGTATACACCGTTT,0.556,1.6,0.911,0.688,1.42,2.3,0.185,3.12,0.419,3.66
CCTCGGAGGACAGAGGGTCAGAGCTGTCCGCTTT,-0.421,0.141,-1.61,-1.81,0.33,0.62,-0.49,1.14,-0.305,2.22
ACTTACGGGTAAACGAGGTTATAGCACGCGTATA,0.828,1.16,-0.07,0.0677,0.611,1.65,0.138,2.32,0.806,0.846
CGAACTAGGTCATTGACAGGACAGAGAATAGTAA,8,8.14,4.58,3.51,2.33,1.5,-0.262,2.19,0.528,3.65
CCTACTGGGCCAAGGTCATTGGTCAGTCAAAGCA,3.94,4.88,-0.325,-0.629,1.86,3.62,1.12,3.85,0.172,3.56
GTTACAGGGTCAGCTAGAGGCCAGAGTATGGAAA,1.9,2.79,0.0715,-0.0967,2.41,3.39,0.141,3.88,0.709,4.27
ATAAGTAGGTTACATCCGGGTCATTCAGGCTATG,7.68,7.66,4.25,3.55,2.34,3.51,2.42,3.58,1.79,2.26
ACTTCCGGGTCAACGAGGTTATAGCACGCGTATA,4.21,5.27,1.78,0.785,3.05,4.91,6.49,4.87,0.82,3.97
TCTGCTAGGTCAGTTCGTCAGCTAACGAGCTGCC,2.26,2.31,1.01,0.64,-0.455,0.229,-1.06,0.273,-1.33,3.01
GGAACGAGGGTAAAGTTGATAGCATCTGTCGACG,2.48,2.91,0.376,-0.666,0.544,0.0856,-0.214,0.287,-0.126,0.952
CGAACTAGGTCATCCACGACAGTGAATACATTGA,7.98,8.15,5.88,5.31,2.72,1.59,0.311,2.59,0.664,3.87
